From paper PMC4336329 (PLoS ONE, 2015)
In all, about 310,000 compounds went through this assay and about 14,000 (4.5%) showed an effect of 50% or more. Effects have a minus sign here. Many of the other results were omitted from the sample, so strong results are more common in it than they were.

target: human ether-à-go-go-related gene (hERG) potassium channel (human, UniProt Q12809); experiment: primary screen, population patch clamp on CHO cells stably expressing hERG; higher = less effect of the substance
Sequence (Q12809 whole entry, looked up): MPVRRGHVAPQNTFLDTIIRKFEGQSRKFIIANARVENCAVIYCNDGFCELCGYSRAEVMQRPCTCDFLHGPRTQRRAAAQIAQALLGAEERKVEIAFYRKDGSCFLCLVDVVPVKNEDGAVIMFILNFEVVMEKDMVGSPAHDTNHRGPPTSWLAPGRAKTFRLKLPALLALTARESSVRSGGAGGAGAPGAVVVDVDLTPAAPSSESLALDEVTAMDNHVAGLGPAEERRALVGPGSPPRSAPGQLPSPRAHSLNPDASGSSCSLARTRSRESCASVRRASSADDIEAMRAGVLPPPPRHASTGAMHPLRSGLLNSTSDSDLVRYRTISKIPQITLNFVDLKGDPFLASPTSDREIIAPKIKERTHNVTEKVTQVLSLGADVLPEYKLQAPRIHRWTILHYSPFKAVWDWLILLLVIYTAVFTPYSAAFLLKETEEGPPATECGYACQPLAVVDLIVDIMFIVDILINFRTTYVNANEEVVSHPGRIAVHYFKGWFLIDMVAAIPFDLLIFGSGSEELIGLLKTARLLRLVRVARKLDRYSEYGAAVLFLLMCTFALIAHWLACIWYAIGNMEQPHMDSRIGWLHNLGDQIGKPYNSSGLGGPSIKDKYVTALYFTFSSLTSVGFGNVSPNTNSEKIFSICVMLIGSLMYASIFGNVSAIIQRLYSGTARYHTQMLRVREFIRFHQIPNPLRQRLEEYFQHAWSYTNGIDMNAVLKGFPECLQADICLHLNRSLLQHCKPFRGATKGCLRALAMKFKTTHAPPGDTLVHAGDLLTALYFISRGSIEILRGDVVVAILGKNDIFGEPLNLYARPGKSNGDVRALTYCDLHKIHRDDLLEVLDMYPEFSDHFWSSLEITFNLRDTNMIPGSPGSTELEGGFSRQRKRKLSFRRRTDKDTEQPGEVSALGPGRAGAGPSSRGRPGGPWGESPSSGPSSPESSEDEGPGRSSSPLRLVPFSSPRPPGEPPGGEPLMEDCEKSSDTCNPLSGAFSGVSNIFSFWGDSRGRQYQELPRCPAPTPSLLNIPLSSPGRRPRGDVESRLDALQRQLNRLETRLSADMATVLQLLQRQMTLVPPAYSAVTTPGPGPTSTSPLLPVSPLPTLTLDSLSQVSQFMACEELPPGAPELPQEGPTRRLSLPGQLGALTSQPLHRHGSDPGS
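Note: peak tail current of the secondary pulse compared with the same well before compound.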

| Compound | hERG current change (%, negative = inhibition) at 10uM [%] |
| --- | --- |
| Cc1cc(C)cc(N(C(=O)C(F)(F)F)C(C(=O)NC2CCCCC2)c2cccs2)c1 (stereo not drawn) | -7.03 |
| O=C(Cc1ccc(S(=O)(=O)N2CCOCC2)s1)NCCOc1ccccc1 | -8.35 |
| CCN1CCN(C2=C(NS(=O)(=O)c3ccc(NC(C)=O)cc3)C(=O)c3ccccc3C2=O)CC1 | 7.39 |
| C#Cc1ccc(C(=O)NCc2ccc(N3CCCC3=O)cc2)cc1 | 20.2 |
| CCOc1ccc(N/C(SCc2cccc([N+](=O)[O-])c2)=C(/C#N)C(N)=O)cc1 | -59.1 |
| Cc1ccccc1N1CCN(C2CCCN(C(=O)c3cnsn3)C2)CC1 (stereo not drawn) | -58.2 |
| CC(C)n1c(=O)c(C=Nc2ccc(F)cc2)c(O)n(Cc2ccco2)c1=O | -19.7 |
| CCN(CC)c1nc2c(c(=O)[nH]c(=O)n2C)n1CCCc1ccccc1 | -45.3 |
| Cc1c(CN2CCC(n3nccc3NC(=O)C3CCOC3)CC2)[nH]c2ccccc12 (stereo not drawn) | -30.6 |
| Cc1ccc(S(=O)(=O)N2CCN(c3ccc([N+](=O)[O-])c4cccnc34)CC2)cc1 | -9.52 |
| CC(NC(=O)c1ccc(OC2CCN(Cc3ccccn3)CC2)cc1)c1ccccc1 (stereo not drawn) | -20.3 |
| COc1ccc(NC(=O)Nc2nnc(N3CCC(C)CC3)s2)cc1OC | -0.885 |
| CCOc1ccc(C(=O)N2CCCC2)cc1 | 5.24 |
| O=C1CC(c2ccccc2)Cc2nc(N3CCc4ccccc4C3)ncc21 (stereo not drawn) | -2.75 |
| O=c1oc2c(-c3cccc(F)c3)cc(O)cc2s1 | 8.45 |
| Cc1ccn2c(CN(C)CCn3nc(C)cc3C)c(C(=O)N3CCCCCC3)nc2c1 | 4.86 |
| COc1ccc(C(=O)C2CCCN(C(=O)Cn3cncn3)C2)cc1OC (stereo not drawn) | 21.6 |
| Cc1ccnc(NC(=O)CCC(=O)N(CC(=O)NC(C)(C)C)c2ccc3c(c2)OCCO3)c1 | 17.8 |
| CN(CCCC(=O)Nc1ccncc1)S(=O)(=O)c1ccc(Cl)cc1 | -53.8 |
| CN1c2ccccc2C(O)=C(C(=S)Nc2ccccc2)S1(=O)=O | 22.7 |
| CCC(=O)Nc1ccc2c(c1)nc(CCN1CCN(c3ccccc3)CC1)n2C | -33.5 |
| Cc1ccc(NC(=S)N(Cc2ccccc2)C(C)C)cc1 | 12 |

| Compound | hERG current change (%, negative = inhibition) at 10uM [%] |
| --- | --- |
| O=C(/C=C/c1cccc([N+](=O)[O-])c1)N1CCN(C(=O)c2ccco2)CC1 | -64.8 |
| CCC(CC)c1nnc(NC(=O)c2cc(-c3ccccc3)nc3ccccc23)s1 | 9.31 |
| COc1ccc(N2CCN(Cc3nc4ccccc4n3C)CC2)cc1 | -18.2 |
| COc1ccc(C(=O)OCn2nnc3ccccc3c2=O)cc1OC | 8.71 |
| CCc1ccc(NC(=O)CN2CCCN(S(=O)(=O)c3ccc(F)cc3)CC2)cc1 | -63.9 |
| COC(=O)c1ccc(Oc2coc3cc(OCc4cnn(-c5ccccc5)c4)ccc3c2=O)cc1 | 7.07 |
| O=C(OCC(=O)N1CCN(C(=O)c2ccco2)CC1)c1ccccc1O | -18.2 |
| COc1ccc(S(=O)(=O)N2CCCCCC2)cc1C(=O)NCCc1ccc(F)cc1 | -31.4 |
| COc1ccc(N2CCN(CCNC(=O)CCNS(=O)(=O)c3cccs3)CC2)cc1 | -24.7 |
| COc1ccc(S(=O)(=O)N(Cc2ccccc2)c2ccccc2C(=O)O)cc1 | 31.8 |
| Cc1sc2ncnc(N3CCC(C(=O)Nc4ccc(Cl)cc4Cl)CC3)c2c1C | -7.65 |
| CCOc1ccc(N/C(=N/c2nc(C)cc(C)n2)NC(C)=O)cc1 | -12.2 |
| CCOC(=O)c1[nH]c2ccc(F)cc2c1NC(=O)c1ccccc1C(=O)O | 19.4 |
| Cc1cccc(Nc2ccc([N+](=O)[O-])cn2)c1 | 10.9 |
| Cc1ccc(Cl)cc1NC(=O)CN1CCOCC1 | -0.857 |
| Cc1cc(C)n(CCC(=O)Nc2ccc3c(c2)OCCO3)n1 | 17.1 |
| CC(=O)OCn1ncc(N2CCOCC2)c(Br)c1=O | 16.5 |
| CCOc1cc(-c2nc3ccccn3c2NCC2CCCO2)ccc1O (stereo not drawn) | -64.7 |
| O=C(NCCN1CCN(c2ccccc2)CC1)C1(S(=O)(=O)c2ccc(Cl)cc2)CC1 | -50.2 |
| CCS(=O)(=O)NCC(c1cccnc1)N1CCN(c2ccc(F)cc2)CC1 (stereo not drawn) | -7.91 |
| O=C(N/N=C1\CCCc2ccccc21)c1ccc([N+](=O)[O-])cc1Cl | -3.01 |
| C=CCSc1nnc2nc3c(nn12)c1cc(C)ccc1n3CC=C | -55.1 |

| Compound | hERG current change (%, negative = inhibition) at 10uM [%] |
| --- | --- |
| COc1ccc(CCNC(=O)C2CCCN(S(=O)(=O)c3cccc4nonc34)C2)cc1OC (stereo not drawn) | 10.5 |
| COc1ccc(CC(=O)Nc2cc(NC(=O)Cc3ccc(OC)c(OC)c3)cc(C(=O)O)c2)cc1OC | 14.3 |
| COc1ccc(NC(=O)N2CCN(c3cccc(C(F)(F)F)c3)CC2)cc1OC | -1.73 |
| Cn1c(CN2CCOCC2)nc2cc(NC(=O)c3ccc(Cl)cc3)ccc21 | -34.2 |
| CC(=O)Nc1ccc(C(=O)OCC(=O)NCc2ccccc2)cc1 | 11.9 |
| COc1ccc(C(=O)NC2CC2)cc1OC1CCN(Cc2ccccc2)CC1 | -81.6 |
| C=CCN(c1ccccc1)S(=O)(=O)c1cc(C(=O)NC2=NCCS2)ccc1Cl | 63.3 |
| CN1C2C=C(N(C(=O)c3ccc(Cl)cc3)c3ccccc3)CC1CC2.Cl (stereo not drawn) | -74 |
| Cc1onc(-c2c(Cl)cccc2Cl)c1C(=O)n1nnc2ccccc21 | -3.48 |
| Cc1ccc(NC(=O)C(c2ccccc2)N2CCN(CC(=O)NC3CC3)CC2)cc1 (stereo not drawn) | -18.1 |
| Cc1nc2oc3ccc(Cl)cc3c(=O)c2cc1C(=O)O | 19 |
| Cc1ccc(C(=O)c2c3ccccc3[n+]([O-])n2CCC(=O)O)cc1 | 14.4 |
| Nn1c(SCC(=O)N2CCCc3ccccc32)nnc1-c1ccccc1 | 2.21 |
| CC12CCC(=O)N1C(C(=O)N1CCN(S(=O)(=O)c3ccc(F)c(F)c3)CC1)CS2 (stereo not drawn) | -53.7 |
| CC1CC(C)CN(CCCNC(=O)C2CCCN(c3ncnc4c3nc3n4CCCCC3)C2)C1 (stereo not drawn) | -14.1 |
| S=C(NCc1ccccn1)Nc1ccc(Cl)cc1Cl | 6.07 |
| Cc1c(C(=O)NN2CCOCC2)oc2ccccc12 | 16.5 |
| CCOCCCNC(=O)/C(C#N)=C/c1ccccc1F | 23.5 |
| O=[N+]([O-])c1cccc2c(N3CCCC3)ccnc12 | -77.7 |
| COc1ccc(C(=O)c2c3ccc(C(F)(F)F)cc3[n+]([O-])n2CCCC(N)=O)cc1 | -51.6 |
| C=CCn1c(O)c(C(C)=NC2CCN(Cc3ccccc3)CC2)c(=O)[nH]c1=O | -55.7 |
| O=C(NCN1C(=O)C2C3C=CC(C3)C2C1=O)Nc1ccccn1 (stereo not drawn) | 9.67 |

| Compound | hERG current change (%, negative = inhibition) at 10uM [%] |
| --- | --- |
| CCOc1ccc2nc(COC(=O)c3cccs3)c(C(=O)c3ccccc3)[n+]([O-])c2c1 | 6.46 |
| CCN(CC(=O)Nc1ccc2c(c1)OCO2)CC(=O)Nc1ccccc1C(F)(F)F | -14.4 |
| O=C(NN=C1CCCC1)c1cccc(O)c1 | 8.96 |
| Cc1cc(OCC(=O)Nc2c(C)n(C)n(-c3ccccc3)c2=O)ccc1[N+](=O)[O-] | -23.5 |
| O=C(OCC(=O)N1CCCC1=O)C1CCN(S(=O)(=O)c2ccc(Cl)c(C(F)(F)F)c2)CC1 | 5.31 |
| COc1ccc2c(Cl)c(C(N)=O)sc2c1 | 1.91 |
| Cc1cccc(Nc2nc(N)nc(CN3CCN(C)CC3)n2)c1 | -39.2 |
| CCOC(=O)C1CCCN(Cc2ccccc2Cl)C1 (stereo not drawn) | -3.88 |
| Cc1nnc(NC(=O)c2csc3c2CCC(C)C3)s1 (stereo not drawn) | 13.9 |
| C[n+]1ccccc1/C=N/O.[Cl-] | 17.3 |
| CCOC(=O)c1[nH]c2ccc(C)cc2c1N=C(C)N(C)C | -9.99 |
| CC(=O)N(CCCN1CCOCC1)Cc1ccncc1.Cl | 16.4 |
| CCOc1cc(CNCCSc2nnnn2C)cc(Br)c1OCc1ccccc1.Cl | -23.1 |
| CCN(CCNC(=O)CN1CCN(Cc2ccc(Cl)cc2)C1=O)c1ccccc1 | -52 |
| CCN1CCc2c(C#N)c(NCc3ccccc3)nc(NCCO)c2C1 | -51.6 |
| CC1CC(C)CN(C(=S)Nc2ccc(SC(F)F)cc2)C1 (stereo not drawn) | -51.8 |
| COc1ccc(N=C2SC(C(=O)O)CC(=O)N2C)cc1 (stereo not drawn) | 1.4 |
| Cl.O=C(NCCCn1ccnc1)c1ccc(S(=O)(=O)N2CCOCC2)cc1 | 8.09 |
| COc1cc(CN2CCC(CO)(CCOc3ccccc3)CC2)cc(OC)c1OC | -38.3 |
| C#CCOCCOCCOCCNc1nc(N2CCN(C(=O)[C@H]([C@@H](C)CC)n3cc([C@@H](N)CO)nn3)CC2)nc(N2CCN(C(=O)[C@H]([C@@H](C)CC)n3cc([C@@H](N)CC(C)C)nn3)CC2)n1.Cl | 7.34 |
| CN(CCO)c1nc2c(c(=O)n(Cc3ccc(Cl)cc3)c(=O)n2C)n1C | 3.79 |
